A short description of test [1]: HepG2 liver cancer cell viability effects, profiling panel, resazurin fluorescence, 24 h, PK04 Diversity Set (AID 1172). The conditions noted are these: higher = more signal. A general note: Alamar Blue is a resazurin reagent that responds to reducing activity.
The nature of test [2]: basal S. cerevisiae growth modulation, no modifier, primary screen, OD600, strain BY4716, 24 h, basal condition (AID 1173). The conditions noted are these: OD600, 24 h, higher = more signal, called active from +8 up or from −8 down.
The nature of test [3]: MM1S myeloma cell viability, profiling panel, resazurin fluorescence, basal, 24 h, PK04 Diversity Set (AID 1174).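 Further: MM1S multiple myeloma cell line.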 The conditions noted are these: higher = more signal, called active from +8 up or from −8 down.
In test [4] the target is Dihydroorotate dehydrogenase (quinone), mitochondrial (Plasmodium falciparum (isolate 3D7)) (UniProt Q08210). The experiment in a line: PfDHODH enzyme inhibitors, primary screen, biochemical, C-terminal His tag, absorbance 600 nm (AID 1175).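 Further: recombinant parasite enzyme with a five histidine tag at its C terminus.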 The conditions noted are these: DCIP absorbance 600 nm, higher = more signal, called active from +8 up or from −8 down.
A short description of test [5]: S. cerevisiae RM11-1a growth modifiers, primary screen, strain RM11-1a, OD600, basal, 24 h (AID 1177).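 Further: cultures grown under basal conditions with no added stressor.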 The conditions noted are these: OD600, 24 h, higher = more signal, called active from +8 up or from −8 down.
Test [6] in a line: E. coli acrAB mutant growth effects, primary screen, E. coli filamentation inducers, strain DRC39, OD650, 24 h (AID 1178).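 Further: growth measured as culture turbidity by optical density at 650 nm.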 The note with it: higher = more signal, called active from +8 up or from −8 down.
Test [7] in a line: E. coli acrAB mutant growth effects, primary screen, E. coli filamentation inducers, strain DRC39, OD650, 48 h (AID 1179).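 Further: screen aims at cell division blockers that make cells filament.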 The conditions noted are these: E. coli DRC39 delta-acrAB growth, higher = more signal, called active from +8 up or from −8 down.
Test [8] is described as follows: RPMI8226 myeloma cell viability, profiling panel, resazurin fluorescence, basal, 24 h, PK04 Diversity Set (AID 1180).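 Further: RPMI8826 multiple myeloma cell line at 5000 cells per well.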 The note with it: higher = more signal.
For test [9], the target named is E3 ubiquitin-protein ligase XIAP (Homo sapiens) (UniProt P98170). Kind of test: XIAP binders, primary screen, biophysical, small-molecule microarray, fluorescence 635 nm (AID 1181).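 Further: score merges 667 nm emission and signal to noise over triplicate slides.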 The note with it: small-molecule microarray binding, higher = more signal.
Test [10] concerns XIP peptide (Xip251-270) binding. Kind of test: small-molecule binders of XIP peptide, primary screen, biochemical, small-molecule microarray, fluorescence 635/667 nm, 0.1 µg/mL protein (AID 1182). The conditions noted are these: fluorescent protein binding, 635 nm, higher = more signal, called active from +8 up or from −8 down.
Another test deals with XIP peptide (Xip251-270). Kind of test: small-molecule binders of XIP peptide, primary screen, biochemical, small-molecule microarray, fluorescence 635/667 nm, 0.5 µg/mL protein (AID 1183). The note with it: small-molecule microarray binding, fluorescence 635 nm; higher = more signal.
Test [11] is described as follows: Plasmodium falciparum growth inhibition, primary screen, strain 3D7, DAPI fluorescence, 100 nL (AID 1184).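 Further: parasites grown inside human red blood cells in medium with human serum.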 The conditions noted are these: P. falciparum 3D7 growth, 3 d, higher = more signal.
Test [12] deals with Homeobox protein Hox-A13 (Mus musculus) (UniProt Q62424). Kind of test: inhibitors of HoxA13-DNA binding, primary screen, biochemical, fluorescence polarization, labeled oligonucleotide (AID 1185). The conditions noted are these: 15 min, higher = more signal, called active from +8 up or from −8 down. On the technique in general: Fluorescence polarisation rises when a labelled molecule tumbles more slowly, as on binding a larger partner.

A short description of test [13]: inhibitors of hydroxyurea-induced Chk1 phosphorylation, primary screen, imaging, HeLa, phospho-Chk1 antibody, percent positive cells (AID 1186). The note with it: hydroxyurea-induced phospho-Chk1 immunofluorescence imaging, higher = more signal.
A short description of test [14]: inhibitors of hydroxyurea-induced Chk1 phosphorylation, primary screen, imaging, HeLa, phospho-Chk1 nuclear intensity (AID 1187). The conditions noted are these: hydroxyurea-induced phospho-Chk1 immunofluorescence imaging, higher = more signal.

Activity calls are given as the source filed them. Unless noted, how the calls were made is not given here.

Chain of E3 ubiquitin-protein ligase XIAP (Homo sapiens) (P98170 whole entry, looked up): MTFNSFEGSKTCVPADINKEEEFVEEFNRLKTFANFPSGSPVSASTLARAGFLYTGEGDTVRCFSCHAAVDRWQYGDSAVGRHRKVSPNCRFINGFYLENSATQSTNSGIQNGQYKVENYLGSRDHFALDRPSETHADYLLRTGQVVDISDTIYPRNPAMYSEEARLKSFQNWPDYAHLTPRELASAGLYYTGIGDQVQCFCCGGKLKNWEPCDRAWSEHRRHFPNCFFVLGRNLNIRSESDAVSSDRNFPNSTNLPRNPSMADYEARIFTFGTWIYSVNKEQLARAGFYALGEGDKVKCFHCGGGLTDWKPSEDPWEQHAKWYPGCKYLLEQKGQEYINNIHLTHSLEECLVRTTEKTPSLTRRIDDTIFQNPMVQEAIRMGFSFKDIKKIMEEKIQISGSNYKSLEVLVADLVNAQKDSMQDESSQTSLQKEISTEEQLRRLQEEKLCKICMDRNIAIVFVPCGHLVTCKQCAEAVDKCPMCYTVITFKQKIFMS
Chain of Dihydroorotate dehydrogenase (quinone), mitochondrial (Plasmodium falciparum (isolate 3D7)) (Q08210 whole entry, looked up): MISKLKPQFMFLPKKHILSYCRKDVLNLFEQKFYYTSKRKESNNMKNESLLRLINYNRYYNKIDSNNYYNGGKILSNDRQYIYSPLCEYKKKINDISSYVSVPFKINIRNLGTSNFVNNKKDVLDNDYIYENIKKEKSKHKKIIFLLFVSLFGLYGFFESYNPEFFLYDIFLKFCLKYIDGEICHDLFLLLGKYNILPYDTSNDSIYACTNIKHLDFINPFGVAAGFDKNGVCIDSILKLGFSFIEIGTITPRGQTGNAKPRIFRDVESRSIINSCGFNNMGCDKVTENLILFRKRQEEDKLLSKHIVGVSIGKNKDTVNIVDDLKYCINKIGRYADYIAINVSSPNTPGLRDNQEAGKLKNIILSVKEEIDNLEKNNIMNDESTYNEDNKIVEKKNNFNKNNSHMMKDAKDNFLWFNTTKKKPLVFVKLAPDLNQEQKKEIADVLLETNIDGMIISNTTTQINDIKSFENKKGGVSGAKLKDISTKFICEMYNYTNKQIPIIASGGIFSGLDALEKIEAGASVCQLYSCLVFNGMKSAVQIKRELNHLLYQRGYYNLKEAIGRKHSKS
Chain of Homeobox protein Hox-A13 (Mus musculus) (Q62424 whole entry, looked up): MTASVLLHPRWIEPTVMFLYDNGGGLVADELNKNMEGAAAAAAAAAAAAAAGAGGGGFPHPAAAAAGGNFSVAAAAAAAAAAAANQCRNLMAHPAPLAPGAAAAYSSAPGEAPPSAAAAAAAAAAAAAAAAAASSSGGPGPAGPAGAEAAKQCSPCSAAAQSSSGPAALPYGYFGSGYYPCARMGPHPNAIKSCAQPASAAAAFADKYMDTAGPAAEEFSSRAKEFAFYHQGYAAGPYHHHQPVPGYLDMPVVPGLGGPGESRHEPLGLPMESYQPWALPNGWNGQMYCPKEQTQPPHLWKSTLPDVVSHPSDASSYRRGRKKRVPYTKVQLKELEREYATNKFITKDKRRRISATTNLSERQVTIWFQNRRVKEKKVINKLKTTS

As for `COCC(=C=CC[C@H](O)c1ccc(OCCO)cc1)C[C@H](O)c1ccccn1`, the z-score in test [1] is 0.959; in test [2], -0.413 (inactive); in [3] it was 1.33 (inactive); in [5] it was 0.275 (inactive); in test [6] it was 1.74 (inactive); in test [7], 1.21 (inactive). In addition, the z-score in [8] was 0.827; in test [11] it was -1.14; in test [12], -5.63 (inactive); in test [13], -0.215 (inactive); in [14], -0.0412 (inactive). Moreover, the composite z-score in [4] was -0.86 (inactive); in [9], -0.02; in [10], 0.495 (inactive); with XIP peptide (Xip251-270), -0.246.
As for `CC/C=C/C(=O)N(C[C@@H]1CCCO1)[C@@H]1CC(C(=O)NCCO)=C[C@H](Oc2c(I)cc(CO)cc2OC)[C@H]1O`, the z-score was 1.42 in test [1]; -2.91 (inactive) in test [2]; 1.08 (inactive) in test [3]; -2.02 (inactive) in [5]; 2.39 (inactive) in test [6]; 1.03 (inactive) in test [7]. Also, the z-score in test [8] is 0.209; in [11], -1.03; in test [12], -5.37 (inactive); in test [13] it was 1 (inactive); in test [14], 1.11 (inactive). Besides, the composite z-score in test [4] was -0.288 (inactive); in test [9], -0.117; in [10], 0.969 (inactive); in the test on XIP peptide (Xip251-270), -0.769.
As for `COc1ccc([Si](C)(C)[C@H]2[C@H](CC(=O)N3Cc4ccccc4C[C@H]3CO)O[C@@]3(C(=O)N(Cc4cccc(N5CCOC5=O)c4)c4ccccc43)[C@@H]2C)cc1`, the z-score was -0.341 in [1]; -2.22 (inactive) in test [2]; -1.71 (inactive) in test [3]; 0.446 (inactive) in test [5]; 1.63 (inactive) in test [6]; 0.856 (inactive) in test [7]. Moreover, the z-score in test [8] was -1.75; in [11], -1.55; in [12], -3.02 (inactive); in test [13] it was -0.958 (inactive); in test [14] it was -0.191 (inactive). Besides, the composite z-score in [4] was -0.135 (inactive); in [9] it was 0.22; in test [10] it was 0.873 (inactive); in the test with XIP peptide (Xip251-270) it was 0.625.
Turning to `C=CC[C@]1(C(=O)OC)N=C(c2ccc(OCCCO)cc2)O[C@H]1c1ccccc1CN=[N+]=[N-]`, the z-score in test [1] was 0.84; in [2], -4.46 (inactive); in test [3], -0.609 (inactive); in test [5], 0.0359 (inactive); in test [6], 2.63 (inactive); in test [7], 0.604 (inactive). Also, the z-score in test [8] is 0.239; in [11] it was -2.35; in [12], -1.99 (inactive); in test [13], -0.0854 (inactive); in test [14] it was 0.137 (inactive). For the same molecule, the composite z-score was 0.632 (inactive) in test [4], 0.232 in test [9], -0.127 (inactive) in test [10] and -0.239 with XIP peptide (Xip251-270).
Take `CC(C)CNC(=O)[C@@]1(C)c2ccccc2C(=O)N(Cc2ccc(OC(F)(F)F)cc2)[C@H]1c1ccc(CO)cc1`: the z-score in test [1] is 0.518; in test [2], -1.51 (inactive); in [3], 1.88 (inactive); in test [5], -0.229 (inactive); in test [6] it was 0.726 (inactive); in [7] it was 0.152 (inactive). The z-score was 1.75 in test [8]; -1.12 in test [11]; -2.24 (inactive) in [12]; -0.273 (inactive) in test [13]; -0.177 (inactive) in test [14]. Further, the composite z-score was 0.329 (inactive) in test [4], 0.149 in test [9], -0.332 (inactive) in test [10] and -1.4 in the test on XIP peptide (Xip251-270).
As to `C=CCNC(=O)[C@@H]1[C@H]2C(=O)O[C@H](c3ccccc3)[C@H](c3ccccc3)N2[C@H](c2ccc(OCCO)cc2)[C@@]12C(=O)N(C(=O)OCCOC)c1ccc(C#CC3(O)CCCCCC3)cc12`, the z-score in [1] is 0.14; in test [2] it was -0.985 (inactive); in [3], 0.39 (inactive); in test [5] it was 0.442 (inactive); in test [6], 0.862 (inactive); in test [7] it was 0.351 (inactive). Further, the z-score was 0.239 in test [8]; -2.33 in [11]; 2.65 (inactive) in test [12]; -0.0211 (inactive) in test [13]; 0.0364 (inactive) in test [14]. Moreover, the composite z-score in test [4] was -1.57 (inactive); in [9], 0.276; in test [10], 0.87 (inactive); with XIP peptide (Xip251-270), 0.675.
Regarding `CCCNC(=O)[C@@H]1c2ccccc2C(=O)N(Cc2cc(F)cc(C(F)(F)F)c2)[C@H]1c1ccc(CO)cc1`, the z-score in test [1] was 0.527; in [2] it was -1.69 (inactive); in test [3] it was 0.919 (inactive); in test [5], -1.41 (inactive); in [6], 1.4 (inactive); in test [7] it was 0.576 (inactive). Also, the z-score is 1.72 in test [8]; -0.43 in test [11]; -2.12 (inactive) in test [12]; -0.438 (inactive) in test [13]; -0.142 (inactive) in [14]. In addition, the composite z-score is -0.0769 (inactive) in test [4], -0.129 in test [9], 0.395 (inactive) in test [10] and 0.801 with XIP peptide (Xip251-270).
Regarding `C=CC[C@]1(C(=O)O)N=C(c2ccc(OCCCO)cc2)O[C@H]1c1ccccc1`, the z-score in test [1] is 0.734; in [2] it was -2.31 (inactive); in test [3], 1.63 (inactive); in [5] it was 0.344 (inactive); in [6], 2.94 (inactive); in [7], 1.25 (inactive). Also, the z-score in [8] is 1.77; in test [11] it was -1.63; in [12], -4.1 (inactive); in [13] it was -0.0836 (inactive); in test [14], 0.409 (inactive). In addition, the composite z-score in test [4] was 1.51 (inactive); in test [9] it was 0.109; in [10] it was 1.81 (inactive); in the test on XIP peptide (Xip251-270), 0.615.
`CC(=O)NCCCC[C@@H]1NC(=O)[C@@H]2C[C@H](C(=O)NCCCCCNC(=O)CS)[C@H](c3ccc(O)cc3)N2C1=O`: the z-score is 1.25 in [1]; -0.774 (inactive) in test [2]; 1.19 (inactive) in test [3]; -3.21 (inactive) in test [5]; 2.5 (inactive) in test [6]; 2.03 (inactive) in [7]. Moreover, the z-score is 0.833 in [8]; -0.59 in test [11]; -3.98 (inactive) in test [12]; 1.12 (inactive) in [13]; 0.99 (inactive) in test [14]. The composite z-score in [4] was -0.961 (inactive); in test [9], -0.131; in [10], 0.214 (inactive); in the test on XIP peptide (Xip251-270) it was 0.132.

The values above are taken from PubChem BioAssay.
